Most compounds without a hit are left out; they make up all but 27% or so of the library.
CYP2C19 inh: inhibitors of human CYP2C19 | AID 778 | CYP2C19 Supersomes, luciferin-H EGE luminescence, 30 min | inhibition, % at 5 µM | 21% of 96,000 active | P33261;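 active = CYP2C19 inhibition above a set limit at 5 µM in the primary screen, cut at about 50% in these data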
Target sequence (P33261 whole entry, looked up): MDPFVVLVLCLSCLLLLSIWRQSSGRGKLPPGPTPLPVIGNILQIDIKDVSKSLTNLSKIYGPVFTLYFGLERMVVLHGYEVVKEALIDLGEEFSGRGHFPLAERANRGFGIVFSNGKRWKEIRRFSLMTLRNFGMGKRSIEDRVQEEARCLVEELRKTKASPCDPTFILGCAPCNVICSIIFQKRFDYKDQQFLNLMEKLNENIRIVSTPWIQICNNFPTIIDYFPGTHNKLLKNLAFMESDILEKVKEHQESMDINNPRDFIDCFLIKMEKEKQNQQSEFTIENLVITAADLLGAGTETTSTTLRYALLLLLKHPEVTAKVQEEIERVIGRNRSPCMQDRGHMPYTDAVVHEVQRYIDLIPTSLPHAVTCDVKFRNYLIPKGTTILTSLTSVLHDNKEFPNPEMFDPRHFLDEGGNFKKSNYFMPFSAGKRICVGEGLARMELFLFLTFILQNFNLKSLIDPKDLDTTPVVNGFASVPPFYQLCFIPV
CYP2C19 act: increases human CYP2C19 enzyme activity; P33261; recombinant CYP2C19, luciferin-H EGE luminescence; active compounds read high; 0 = fully inhibited enzyme, 1 = untreated enzyme; activation factor at 5 µM; 96,000 tested, under 10 active; AID 1025;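 active = activation factor of at least 2 at 5 µM in the primary screen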
CYP2C9 inh: inhibitors of human CYP2C9 | 20% of 96,000 active | inhibition, % at 5 µM | CYP2C9 Supersomes, luciferin-H conversion, luminescence | P11712;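 active = blocking of liver enzyme CYP2C9 beyond about 50% at 5 µM, limit read from the data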
EphB4 antag: antagonists of human EphB4-ephrin-B2 interaction; 0.15% of 97,000 active; inhibition, % at 7 µM; AID 720; EphB4 LBD / TNYL-RAW-Alexa532 peptide, fluorescence polarization; P54760;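 active = inhibition above the screen-wide mean inhibition plus 3 SD, cut at about 15% in these data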
CYP2C9 act: CYP2C9 (human) activation; recombinant CYP2C9, luciferin-H conversion, luminescence; active compounds read high; factor 1 = untreated enzyme, 0 = blocked; P11712; activation factor at 5 µM; AID 1024; 1.4% of 96,000 active;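 active = activation factor of 2 or more for CYP2C9 at a 5 µM dose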
Of the large screens only hits and unclear results are named; the others gave an inactive call.

O=C1C(c2ccncc2)N(CCC2=CCCCC2)C(=O)CN1C1CCCCC1 (stereo not drawn)	CYP2C19 inh 52.6, CYP2C9 inh 54.5
O=C(CSC1=Nc2ccccc2C2=NC(c3ccccc3)C(=O)N12)NC1CCCCC1 (stereo not drawn)	none
COc1ccc(OC)c(-c2cc(C(=O)Nc3c(C)nn(Cc4ccccc4C)c3C)no2)c1	none
COc1ccc(N2CCN(CCCNC(=O)CC3Oc4ccc(C)cc4NC3=O)CC2)cc1 (stereo not drawn)	CYP2C9 inh 77 (no result: EphB4 antag)
COC(=O)C1=CN(CC2CCCO2)C=C(C(=O)OC)C1c1ccccc1C(F)(F)F (stereo not drawn)	none
Cc1ccc(NC(=O)CSc2nnc(-c3ccc(S(=O)(=O)N4CCCC4)cc3)o2)cc1C	CYP2C9 inh 53.5
Oc1c(C(c2ccccc2)N2CCN(Cc3ccccc3)CC2)sc2ncnn12 (stereo not drawn)	CYP2C19 inh 78.0, CYP2C9 inh 67.0
Cc1ccccc1Cn1c(=O)n(CCCC(=O)NCc2ccco2)c(=O)c2sccc21	CYP2C19 inh 89, CYP2C9 inh 94
CCOC(=O)c1ccc2c(c1)nc(SCC(=O)c1cc3ccccc3o1)n2CC	CYP2C9 inh 77.9
Fc1ccc(OCc2nc(-c3ccc(Br)o3)no2)c(F)c1	CYP2C19 inh 94
Cc1ccc(C(=O)N2CCN(S(C)(=O)=O)C2)cc1	none
COC(=O)C1=C(C)NC(=O)C1(Nc1ccc(Cl)cn1)C(F)(F)F (stereo not drawn)	CYP2C19 inh 70.2
CC1CCCCN1CCNC(=O)c1cc2c(=O)n(C)c3ccccc3c2n1C (stereo not drawn)	none
Cc1c(C(=O)N2CCOCC2)[nH]c2c1C(=O)CC(c1ccccc1Cl)C2 (stereo not drawn)	none
O=C(c1ccc2c(c1)OCO2)N1CCCC1	none
COc1ccc(NC(=O)CC(=O)Nc2ccc(OC)cc2OC)c(OC)c1	none
COc1ccc(-c2noc(CSc3nnc(-c4ccncc4)n3-c3ccc(F)cc3)n2)cc1OC	CYP2C19 inh 59
CCOC(=O)N1CCC(NC(=O)c2cc(S(=O)(=O)N3CCOCC3)ccc2F)CC1	none (no result: EphB4 antag)
CC(/C=N/N1CCN(c2ccccc2)CC1)=C\c1ccco1	CYP2C19 inh 56.3
CCc1ccc2nc(-c3cccc(C)c3)nc(SCC(=O)NCC3CCCO3)c2c1 (stereo not drawn)	CYP2C19 inh 60, CYP2C9 inh 75
O=C(O)c1cccc(S(=O)(=O)N2CCCC2)c1	none
CC(/C=N/N1CCN(c2ccccc2)CC1)=C\c1ccccc1	none
CC1(C)CC(=O)c2cc(OCC(=O)N3CCN(c4ccccc4F)CC3)ccc2O1	CYP2C19 inh 68 (no result: EphB4 antag)
CCOc1ccc(NC(=O)CCNS(=O)(=O)c2cccs2)cc1	CYP2C19 inh 66
CCC(=O)Nc1ccc(F)c(Cl)c1	none
O=C(c1ccc2nc(N3CCOCC3)sc2c1)N1CCCC1	none (no result: EphB4 antag)
CC(=O)Nc1ccc(S(=O)(=O)N2CCN(S(=O)(=O)N3CCCCCC3)CC2)cc1	none
O=C(Nc1ccc(S(=O)(=O)N2CCCCC2)cc1)c1ccc(CN2CCOCC2)cc1	none (no result: CYP2C19 inh, CYP2C19 act, CYP2C9 inh, CYP2C9 act)
COC(=O)c1ccc(Cn2nc(C)cc2C)cc1	CYP2C19 inh 93
CCOC(=O)C(C(=O)OCC)C(Nc1ccc(Br)cc1)c1ccccc1 (stereo not drawn)	none
CC(=O)N1CCN(c2ccc(NCc3ccc4c(c3)OCO4)cc2)CC1	none
O=C(c1ccc2c(c1)OCO2)N1CCN(c2ccc(Cl)cc2)CC1	CYP2C19 inh 97.3, CYP2C9 inh 88.8
COc1ccc(C)cc1NC(=O)CSc1nnc(COc2ccccc2)n1Cc1ccco1	CYP2C19 inh 87.2
Cc1ccc(N2CCN(/N=C/c3sccc3C)CC2)cc1	CYP2C9 act 2.8
Cc1cccc(NC(=O)C2CCCN2C(=O)Oc2ccccc2)c1 (stereo not drawn)	CYP2C19 inh 88.3, CYP2C9 inh 57.0
COC(=O)c1cc(NC(=O)CN2C(=O)CSC2=O)ccc1Cl	CYP2C9 inh 69
CCC(=O)N1CCc2cc(S(=O)(=O)CCC(=O)NCc3cccs3)ccc21	none
N#Cc1ccc(CN2CCN(C(=O)c3ccccc3)CC2)c(Cl)c1	CYP2C19 inh 74 (no result: EphB4 antag)
Cn1nc(C(F)(F)F)c2cc(NC(=O)OCc3ccc(C(C)(C)C)cc3)sc21	CYP2C9 inh 51.7
Brc1ccccc1-c1nnc(CSc2nnnn2-c2ccccc2)o1	CYP2C19 inh 92.1
COc1ccc(C2C(C#N)=C(N)Oc3c2sc2nc(C)cc(C)c32)cc1 (stereo not drawn)	none
CCCOc1ccc(C(C)(O)CN2CCOCC2)cc1 (stereo not drawn)	CYP2C19 inh 54
CNC(=O)CN(c1ccc(F)cc1)S(=O)(=O)c1cc(C)ccc1OC	CYP2C19 inh 82, CYP2C9 inh 80
Cc1sc2ncnc(SCC(=O)N3CCCC3=O)c2c1C	CYP2C19 inh 59, CYP2C9 inh 63
CC(C)CN1CCC(C(=O)NCC2CCCO2)CC1 (stereo not drawn)	none (no result: CYP2C19 inh, CYP2C19 act, CYP2C9 inh, CYP2C9 act)
CCOc1cc(-c2ccc(N)c(OCC)c2)ccc1N	CYP2C19 inh 98, CYP2C9 inh 91
Cc1noc(C)c1S(=O)(=O)N1CCC(C(=O)N2CCC(C)CC2)CC1	none
CCCn1c(=O)[nH]c(=O)c2c1nc(-c1ccc(OC(F)F)cc1)n2CCN1CCOCC1	none
O=S(=O)(Nc1ccc(-c2csc(-c3ccccc3)n2)cc1)c1ccc(F)cc1	CYP2C9 inh 97.2
COc1ccccc1CNC(=O)C1CCCN(S(=O)(=O)c2c(C)[nH]c(=O)[nH]c2=O)C1 (stereo not drawn)	none
Clc1ccccc1OCc1nc(-c2ccccn2)no1	CYP2C19 inh 84.7
O=C(CN1CCN(c2ccc(F)cc2)CC1)N1N=CCC1c1ccccc1 (stereo not drawn)	CYP2C19 inh 63
CCc1ccccc1N1CSC2=C(C#N)C(c3ccccc3F)CC(=O)N2C1 (stereo not drawn)	CYP2C19 inh 81.9, CYP2C9 inh 93.7
COc1ccc(NCc2cc3ccccc3[nH]c2=O)cc1	CYP2C19 inh 81.6
Cc1cc(C)n(-c2ccc(Cl)c(C(=O)OCC(=O)N3CCCCC3C)n2)n1 (stereo not drawn)	none (no result: EphB4 antag)
CCNc1sc(C(=O)c2cccs2)c(N)c1-c1nc2ccccc2s1	CYP2C19 inh 53, CYP2C9 inh 90
CC(NC(=O)c1cccs1)c1ccc2c(c1)OCO2 (stereo not drawn)	CYP2C19 inh 91.9, CYP2C9 inh 75.9
O=C(CN(c1ccccc1F)S(=O)(=O)c1ccccc1)NC1CCCCCC1	CYP2C9 inh 52.0
O=C(CSc1c2c(nc3cc(Cl)ccc13)CCCC2)NCc1ccco1	CYP2C19 inh 98.5, CYP2C9 inh 88.5
C=CCNC(=O)CSc1nc2cc(C(=O)OCC)ccc2n1CC	CYP2C19 inh 95.8, CYP2C9 inh 75.0
CC1CC(C)CN(CC(C)(C)NS(=O)(=O)c2ccccc2)C1 (stereo not drawn)	CYP2C19 inh 79.4
O=[N+]([O-])c1ccc(N2CCN(S(=O)(=O)Cc3ccccc3)CC2)cc1N1CCOCC1	CYP2C19 inh 56, CYP2C9 inh 53
COc1ccc(C2NC(c3ccc(OC)c(OC)c3OC)C(C)C(=O)C2C)c(OC)c1OC (stereo not drawn)	none (no result: CYP2C19 inh, CYP2C19 act, CYP2C9 inh, CYP2C9 act)
